# Only a selection was taken, and hits are over-represented in it overall.
# Rango release inh = inhibition of RanGTP-driven Rango-importin beta dissociation | actives 0.071% (n = 340,000) | Potency, µM (series often up to 46.1 µM), inactives show at the highest dose activity change, negative = inhibition | Biochemical FRET Rango-importin beta, RanGTP-induced dissociation | O95149+P62826; also: potency is read from the fitted curve at half-maximal effect; % of control where 0% means no effect; nearly all actives have a fitted effect of over 45% in size
#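 Rango (0.1 uM)–importin beta (0.25 uM) complex; RanGTP-RCC1 trigger; 45 min RT; CFP/YFP FRET read.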
# ClpP mod = qHTS Assay for Activators of ClpP | ATP-dependent Clp protease proteolytic subunit (Bacillus subtilis (strain 168)), P80244 | purified B. subtilis ClpP, FRET peptide cleavage, 20 min | Potency, µM (top dose mostly 57.5 µM), for inactives: top-dose activity change, negative = active | actives 1.9% (n = 340,000); active = well fitted falling curve with a large enough effect; inconclusive = small, poorly fitted or top-dose-only effect; inactive = no such curve, though single readings can be large or run the other way; also: potency is read from the fitted curve at half-maximal effect; the source files actives as falling curves though it sought activators and does not explain the sign; nearly all actives have a fitted effect of over 65% in size
#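 FRET quenching reversal measured ClpP activation: 10 microg/mL B. subtilis ClpP at pH 8 with the FRET-FV decapeptide, read at 430 nm after 320 nm excitation. The 20-min minus 0-min signal was scaled between DMSO/no-enzyme wells and ADEP (5.8 microM final).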
# CBFb RUNX1 block = CBF-beta/RUNX1 interaction disruption; 230,000 tested, under 10 active; Q01196+Q13951; AlphaScreen CBFb-His/RUNX1-biotin binding, biochemical; Potency, µM (doses to about 59.8 µM), inactives show top-dose activity, negative = inhibition, most hits filed as inhibitors; active = well fitted curve in the direction sought with a large enough effect; inconclusive = small, poorly fitted or top-dose-only effect, or effect the other way, or another doubt; inactive = no such curve, though single readings can be large or run the other way; also: % of control where 0% means no effect
# Target sequence (Q01196 whole entry, looked up): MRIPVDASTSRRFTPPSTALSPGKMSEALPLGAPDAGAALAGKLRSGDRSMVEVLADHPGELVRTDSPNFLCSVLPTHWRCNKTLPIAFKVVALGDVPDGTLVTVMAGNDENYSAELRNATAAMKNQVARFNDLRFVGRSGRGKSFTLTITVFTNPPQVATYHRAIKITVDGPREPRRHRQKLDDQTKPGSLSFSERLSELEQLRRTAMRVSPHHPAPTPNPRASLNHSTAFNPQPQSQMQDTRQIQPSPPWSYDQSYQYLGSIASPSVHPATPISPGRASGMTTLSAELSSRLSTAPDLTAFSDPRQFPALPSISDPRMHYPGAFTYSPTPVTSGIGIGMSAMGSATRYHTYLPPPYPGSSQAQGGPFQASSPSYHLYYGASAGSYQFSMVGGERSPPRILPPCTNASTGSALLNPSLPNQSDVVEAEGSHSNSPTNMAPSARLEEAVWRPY
# Target sequence (Q13951 whole entry, looked up): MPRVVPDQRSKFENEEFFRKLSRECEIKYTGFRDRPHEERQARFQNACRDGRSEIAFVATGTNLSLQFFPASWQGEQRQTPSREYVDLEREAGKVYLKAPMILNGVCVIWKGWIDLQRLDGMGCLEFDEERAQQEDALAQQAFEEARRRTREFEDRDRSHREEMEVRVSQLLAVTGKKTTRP
#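 His-tagged CBF-beta and biotinylated RUNX1 (30 nM each) were premixed 20 min at room temperature, exposed to compound for 15 min, then given nickel-chelate and streptavidin AlphaScreen beads (50 ng each). After 90 min, AlphaScreen signal was read.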
# MBNL1-CUG inh = blocks human MBNL1 binding to CUG repeat RNA; TR-FRET MBNL1-His/biotin-(CUG)12 binding, 665/545 ratio; Potency, µM (highest dose often 57.5 µM), without a hit: top-dose activity change, negative = inhibition, usual class: inhibitors; actives 0.036% (n = 280,000); active = well fitted inhibition curve with a large enough effect in the signal ratio, with a control signal flat, not every such curve was filed as active; inconclusive = small, poorly fitted or top-dose-only effect, or effect the other way, or a change in a side signal; inactive = no such curve, though single readings can be large or run the other way; the % refers to the signal ratio; also: potency is read from the fitted curve at half-maximal effect; % is scaled to controls: 0 for no effect and ±100 for the full control effect
#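 His-tagged MBNL1 binding to biotinylated (CUG)12 RNA was measured by TR-FRET using terbium anti-His antibody (0.055 ng/ul final) and streptavidin-XL665 (5 nM final). Compounds were titrated 92 nM to 58 uM; 60 min at room temperature.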
# Rango-impB inh = prevents formation of the Rango-importin beta complex | Rango CFP/YFP FRET sensor + importin beta, 45 min | Potency, µM (titrated, usually from 92.2 µM), for inactives: at the highest dose inhibition of complex formation | actives 0.031% (n = 340,000);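 also: potency is read from the fitted curve at half-maximal effect; 0% = DMSO wells and 100% = buffer wells lacking importin beta; nearly all actives have a fitted effect of over 15% in size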
#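 FRET biosensor Rango (snurportin 1 IBB between N-terminal EYFP and C-terminal Cerulean), 50 nM in PBS/1 mM DTT/0.02% Tween-20/0.1% BSA, preincubated 5 min RT with compound; 0.125 microM importin beta added, 45 min RT, CFP/YFP FRET ratio read.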
# An asterisk follows results filed as active; ? = inconclusive; . = not tested or not shown; [ ] = remark or other dose. Unless noted, calls follow the shape of the full dose curve.
SMILES,Rango release inh,ClpP mod,CBFb RUNX1 block,MBNL1-CUG inh,Rango-impB inh
COc1ccc2cc(C(=O)N3CCN(Cc4ccc5c(c4)OCO5)CC3)[nH]c2c1,-1%,-6%,.,-3%,-3%
Cc1ccc(Cl)cc1-n1ncc2c(NC3CCCCCC3)ncnc21,.,-4%,.,.,.
COc1ccc2c(c1)c(=O)oc1cc(OCC(=O)N3CCC(C)CC3)ccc12,-5%,18µM*,-30%,?,-7%
Cc1cc(O)c2c(C)c(CC(=O)N3CCCCC3)c(=O)oc2c1,.,1%,.,.,.
O=C(CN(Cc1ccccc1)S(=O)(=O)c1ccc(Cl)cc1)NCC1CCCO1 (stereo unspecified),1%,.,.,2%,0%
CC(=O)Nc1cccc(-c2cn3ccccc3n2)c1,10%,.,2%,3%,5%
Cc1ccccc1CNC(=O)Cn1ncn2nc(-c3cccs3)cc2c1=O,.,-6%,.,.,.
COc1cccc(-c2cnc(NCc3cc(Cl)ccc3O)n2C)c1,3%,28µM*,-20%,6%,1%
CC1(c2ccccn2)Nc2ccccc2-c2nc3ccccc3n21 (stereo unspecified),-12%,22%,1%,20%,0%
CC(C)c1nc(N2CCN(C(=O)c3ccccc3)CC2)c(C#N)c2c1COC(C)(C)C2,-6%,28µM*,4%,0%,-1%
COc1ccc(OC)c(/C=N/NC(=O)c2csc3ccccc23)c1,9%,32µM*,2%,12%,0%
CC(=O)Oc1ccc(NC(=O)Cc2ccccc2)c(C(=O)O)c1,-3%,.,-16%,-4%,-1%
Cc1ccc(-n2ncc3c(NCCc4ccccc4)ncnc32)cc1Cl,.,32µM*,.,.,.
O=C(N/N=C/c1ccc(F)c(F)c1)c1cc2c(s1)-c1ccccc1CC2,-9%,32µM*,6%,-5%,4%
COc1ccc(CNc2ncnc3c2[nH]c2ccccc23)cc1,8%,.,-9%,.,10%
CCOc1cc(S(=O)(=O)NCCc2c(C)[nH]c3ccc(C)cc23)ccc1F,.,-1%,.,.,.
Cc1ccc(/C=C/c2ccc(=O)n(Cc3ccccc3Cl)n2)cc1,8%,28µM*,?,1%,-2%
CC(=O)N=c1sc2ccccc2n1C,29%,1%,0%,0%,0%
O=C(/C=C/c1cc2c(cc1Br)OCO2)NCc1ccc(F)cc1,1%,?,8%,-8%,1%
CCc1ccc(NCc2cc3ccc(OC)cc3n(CC(=O)Nc3ccc(C)c(Cl)c3)c2=O)cc1,.,8%,.,.,.
O=S1(=O)C=C(SCc2cccc(Cl)c2)Nc2ccccc21,0%,32µM*,0%,-11%,-4%
COc1ccc(CN(Cc2ccccc2)C(=O)Nc2ccccc2)cc1COc1ccc(NC(C)=O)cc1,.,-2%,.,.,.
N#Cc1ccc(-c2ccc(F)cc2)nc1Oc1ccc(Cl)c(Cl)c1,1%,40µM*,1%,-16%,-1%
COc1cccc(Cn2cccc(NC(=O)Nc3cccc(C#N)c3)c2=O)c1,-22%,28µM*,23%,-3%,0%
Cn1c(/C=N/n2cnnc2)nc2ccccc21,-14%,14µM*,7%,5%,2%
SMILES,Rango release inh,ClpP mod,CBFb RUNX1 block,MBNL1-CUG inh,Rango-impB inh
CN(C)CCCNc1ncnc2c1c(-c1ccccc1)cn2-c1ccccc1,-13%,-5%,.,3%,-1%
Nc1c(C(=O)NC2CCCCC2)c2nc3ccccc3nc2n1/N=C/c1ccco1,.,.,8%,-14%,.
Cc1ccc(C)c(NC(=O)c2cc(=O)c3cc(C)cc(C)c3o2)c1,.,1%,.,.,.
COc1ccc(N2CCN(C(=O)Cn3nnc(-c4cccs4)n3)CC2)cc1,11%,11%,3%,0%,0%
Cc1cccc(CN2C(=O)N/C(=C/c3cc(C)n(-c4cc(C)ccn4)c3C)C2=O)c1,13µM*[inhibitor],-9%,-12%,18%,?
CCCCOc1ccc(-c2nnn(CC(=O)Nc3ncc(CC(=O)OCC)s3)n2)cc1,-5%,-3%,7%,-6%,1%
O=S(=O)(c1ccccc1C(F)(F)F)N1CCN(c2nc(-c3ccccc3)nc3ccccc23)CC1,.,-11%,.,.,.
CCCc1cc(N2CCN(c3ccccn3)CC2)n2nc(C)c(-c3ccccc3)c2n1,20%,28µM*,11%,1%,1%
Cc1[nH]c2ccccc2c1C(=O)C(C)Sc1nc2ccccc2c(=O)n1Cc1cccnc1 (stereo unspecified),.,-2%,.,.,.
O=C(Nc1ccccc1)N(Cc1c[nH]c2ccccc12)C1CCCCCC1,.,-6%,.,.,.
O=C(CS(=O)(=O)c1ccc(Cl)cc1)Nc1nc2ccc(Br)cc2s1,.,-7%,.,.,.
CCCc1cc(=O)n2[nH]c(C)cc2n1,-2%,32µM*,9%,-4%,0%
CSc1ccc(CNC(=O)c2sc3ncnc(N(C)C4CCCCC4)c3c2C)cc1,.,4%,.,.,.
Cc1cccc(N2C(N)=C(C#N)C(C#N)(C#N)C2c2ccccc2)c1 (stereo unspecified),21%,14µM*,.,-7%,0%
N#CC1=C(N)N(c2ccccc2)C(c2ccco2)C1(C#N)C#N (stereo unspecified),1%,14µM*,-1%,9%,?
Cc1cc2nn(-c3ccc(Cl)cc3)nc2cc1N,?,5%,.,-1%,?
O=C(O)CCn1cc(/C=C2/NC(=S)N(c3ccccc3)C2=O)c(-c2ccccc2)n1,?,13µM*,14%,?,?
CCCN1C(=O)c2[nH]nc(-c3ccccc3O)c2C1c1ccc(OCc2ccccc2)c(OCC)c1 (stereo unspecified),.,-4%,.,.,.
CC(=O)C(C)Oc1cc(C)cc2oc(=O)c(C)c(C)c12 (stereo unspecified),-3%,3.2µM*,6%,10%,5%
CN(C(=O)c1cc(-c2ccccc2O)on1)c1ccccc1,.,0%,.,.,.
Cc1ccc(C2NC(=O)c3c(sc4c3CCN(C)C4)N2)o1 (stereo unspecified),?,28µM*,-21%,?,?
COc1c(C)cc(Br)cc1C(=O)Nc1cccc(NC(=O)c2ccco2)c1,4%,28µM*,-3%,-6%,-4%
COC(=O)c1cnc2c(C(F)(F)F)cccc2c1OC,13%,16µM*,9%,7%,1%
COC(=O)c1cc2c(ccn2-c2ccc(F)cc2)n1CC(C)C,2%,28µM*,-6%,-13%,8%
CC(C)C(=O)Nc1ccc2c(c1)C(=O)N(CCC(=O)O)C2=O,-1%,28µM*,12%,10%,8%
COC(=O)c1ccc(-c2ccc(CNCC(O)c3ccccc3)o2)cc1 (stereo unspecified),-19%,16µM*,4%,10%,1%
Cc1cccc(N2CCN(c3ncnc4c3nc3n4CCCCC3)CC2C)c1 (stereo unspecified),.,-3%,.,.,.
